# Only a selection was taken, and the strongest signals are over-represented in it overall.
# Experiments:
# Test in all cases: glycan array binding signal (z-score within array); higher = stronger binding
# Settings in all cases: glycan notation: IUPAC condensed, linker removed
# [1] = target: Fuc(a1-2)Gal(b1-3)GalNAc(b1-3)Gal(a1-4)Gal(b1-4)Glc
# Method in brief: (§1)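 From the Consortium for Functional Glycomics database, 3228 arrays were curated, keeping only those whose protein sequence was available. Binding is given as a within-array Z-score averaged across arrays sharing a protein sequence and across linkers. Negative Z-scores can be read as non-binding.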
# [2] = target: Fuc(a1-2)Gal(b1-3)GlcNAc6S
# Method in brief: as §1
# [3] = target: Fuc(a1-2)Gal(b1-3)[Fuc(a1-4)]GlcNAc(b1-2)Man(a1-3)[Fuc(a1-2)Gal(b1-3)[Fuc(a1-4)]GlcNAc(b1-2)Man(a1-6)]Man(b1-4)GlcNAc(b1-4)[Fuc(a1-6)]GlcNAc(b1-4)[Fuc(a1-6)]GlcNAc
# Method in brief: as §1
# [4] = target: Fuc(a1-2)Gal(b1-4)GlcNAc(b1-3)Gal(b1-4)GlcNAc(b1-3)Gal(b1-4)GlcNAc
# Method in brief: as §1
# [5] = target: Fuc(a1-2)Gal6S(b1-4)Glc6S
# Method in brief: as §1
# Fuc(a1-2)[Gal(a1-3)]Gal = target: Fuc(a1-2)[Gal(a1-3)]Gal
# Method in brief: as §1
# [6] = target: Fuc(a1-2)[GalNAc(a1-3)]Gal(b1-4)[Fuc(a1-3)]GlcNAc(b1-3)GalNAc
# Method in brief: as §1
# [7] = target: Fuc(a1-3)[Gal3S(b1-4)]GlcNAc6S
# Method in brief: as §1
# Fuc(a1-4)GlcNAc = target: Fuc(a1-4)GlcNAc
# Method in brief: as §1
# [8] = target: Gal(a1-3)Gal(b1-4)GlcNAc(b1-2)Man(a1-3)[Gal(a1-3)Gal(b1-4)GlcNAc(b1-2)Man(a1-6)]Man(b1-4)GlcNAc(b1-4)GlcNAc
# Method in brief: as §1
# [9] = target: Gal(a1-3)Gal(b1-4)[Fuc(a1-3)]GlcNAc(b1-2)Man(a1-3)[Gal(a1-3)Gal(b1-4)[Fuc(a1-3)]GlcNAc(b1-2)Man(a1-6)]Man(b1-4)GlcNAc(b1-4)GlcNAc
# Method in brief: as §1
# Gal(a1-3)GalNAc = target: Gal(a1-3)GalNAc
# Method in brief: as §1
# [10] = target: Gal(a1-4)Gal(b1-4)GlcNAc(b1-2)Man(a1-3)[Gal(a1-4)Gal(b1-4)GlcNAc(b1-2)Man(a1-6)]Man(b1-4)GlcNAc(b1-4)GlcNAc
# Method in brief: as §1
# [11] = target: Gal(a1-4)Gal(b1-4)GlcNAc(b1-3)Gal(b1-4)Glc
# Method in brief: as §1
# [12] = target: Gal(b1-3)GlcNAc(b1-3)Gal(b1-4)GlcNAc(b1-2)[Gal(b1-3)GlcNAc(b1-3)Gal(b1-4)GlcNAc(b1-6)]Man(a1-6)[Gal(b1-3)GlcNAc(b1-3)Gal(b1-4)GlcNAc(b1-2)Man(a1-3)]Man(b1-4)GlcNAc(b1-4)[Fuc(a1-6)]GlcNAc
# Method in brief: as §1
# [13] = target: Gal(b1-4)GalNAc(b1-3)[Fuc(a1-2)]Gal(b1-4)GlcNAc
# Method in brief: as §1
# [14] = target: Gal(b1-4)GlcNAc(b1-2)[Gal(b1-4)GlcNAc(b1-6)]Man(a1-6)[Gal(b1-4)GlcNAc(b1-2)Man(a1-3)]Man(b1-4)GlcNAc(b1-4)[Fuc(a1-6)]GlcNAc
# Method in brief: as §1
# [15] = target: Gal(b1-4)GlcNAc(b1-3)Gal(b1-3)GalNAc
# Method in brief: as §1
# [16] = target: Gal(b1-4)GlcNAc(b1-3)Gal(b1-4)GlcNAc(b1-2)Man(a1-3)[Gal(b1-4)GlcNAc(b1-3)Gal(b1-4)GlcNAc(b1-2)Man(a1-6)]Man(b1-4)GlcNAc(b1-4)GlcNAc
# Method in brief: as §1
# [17] = target: Gal(b1-4)GlcNAc(b1-3)Gal(b1-4)GlcNAc(b1-2)Man(a1-3)[Gal(b1-4)GlcNAc(b1-3)Gal(b1-4)GlcNAc(b1-2)Man(a1-6)]Man(b1-4)GlcNAc(b1-4)[Fuc(a1-6)]GlcNAc
# Method in brief: as §1
# [18] = target: Gal(b1-4)GlcNAc(b1-3)Gal(b1-4)GlcNAc(b1-3)Gal(b1-4)GlcNAc(b1-2)[Gal(b1-4)GlcNAc(b1-3)Gal(b1-4)GlcNAc(b1-3)Gal(b1-4)GlcNAc(b1-6)]Man(a1-6)[Gal(b1-4)GlcNAc(b1-3)Gal(b1-4)GlcNAc(b1-3)Gal(b1-4)GlcNAc(b1-2)Man(a1-3)]Man(b1-4)GlcNAc(b1-4)[Fuc(a1-6)]GlcNAc
# Method in brief: as §1
# [19] = target: Gal(b1-4)GlcNAc(b1-3)Gal(b1-4)GlcNAc(b1-3)Gal(b1-4)GlcNAc(b1-3)Gal(b1-4)GlcNAc(b1-2)Man(a1-3)[Gal(b1-4)GlcNAc(b1-3)Gal(b1-4)GlcNAc(b1-3)Gal(b1-4)GlcNAc(b1-3)Gal(b1-4)GlcNAc(b1-2)Man(a1-6)]Man(b1-4)GlcNAc(b1-4)GlcNAc
# Method in brief: as §1
# [20] = target: Gal(b1-4)GlcNAc(b1-3)Gal(b1-4)GlcNAc(b1-3)Gal(b1-4)GlcNAc(b1-3)Gal(b1-4)GlcNAc(b1-2)Man(a1-3)[Gal(b1-4)GlcNAc(b1-3)Gal(b1-4)GlcNAc(b1-3)Gal(b1-4)GlcNAc(b1-3)Gal(b1-4)GlcNAc(b1-2)Man(a1-6)]Man(b1-4)GlcNAc(b1-4)[Fuc(a1-6)]GlcNAc
# Method in brief: as §1
# [21] = target: Gal(b1-4)GlcNAc(b1-3)Gal(b1-4)GlcNAc(b1-3)Gal(b1-4)GlcNAc(b1-3)Gal(b1-4)GlcNAc(b1-3)Gal(b1-4)GlcNAc(b1-2)Man(a1-3)[Gal(b1-4)GlcNAc(b1-3)Gal(b1-4)GlcNAc(b1-3)Gal(b1-4)GlcNAc(b1-3)Gal(b1-4)GlcNAc(b1-3)Gal(b1-4)GlcNAc(b1-2)Man(a1-6)]Man(b1-4)GlcNAc(b1-4)GlcNAc
# Method in brief: as §1
# [22] = target: Gal(b1-4)GlcNAc(b1-3)Gal(b1-4)GlcNAc(b1-3)Gal(b1-4)GlcNAc(b1-3)Gal(b1-4)GlcNAc(b1-3)Gal(b1-4)GlcNAc(b1-3)Gal(b1-4)GlcNAc(b1-2)Man(a1-3)[Gal(b1-4)GlcNAc(b1-3)Gal(b1-4)GlcNAc(b1-3)Gal(b1-4)GlcNAc(b1-3)Gal(b1-4)GlcNAc(b1-3)Gal(b1-4)GlcNAc(b1-3)Gal(b1-4)GlcNAc(b1-2)Man(a1-6)]Man(b1-4)GlcNAc(b1-4)GlcNAc
# Method in brief: as §1
# [23] = target: Gal(b1-4)GlcNAc(b1-3)Gal(b1-4)GlcNAc(b1-3)GalNAc
# Method in brief: as §1
# Gal3S(b1-4)Glc = target: Gal3S(b1-4)Glc
# Method in brief: as §1
# GalNAc(a1-3)Gal = target: GalNAc(a1-3)Gal
# Method in brief: as §1
# [24] = target: GalNAc(b1-3)Gal(a1-4)Gal(b1-4)GlcNAc(b1-3)Gal(b1-4)Glc
# Method in brief: as §1
# Glc(b1-6)Glc = target: Glc(b1-6)Glc
# Method in brief: as §1
# [25] = target: GlcNAc(b1-2)Man(a1-3)[GlcNAc(b1-4)][GlcNAc(b1-2)Man(a1-6)]Man(b1-4)GlcNAc(b1-4)GlcNAc
# Method in brief: as §1
# [26] = target: GlcNAc(b1-3)Gal(b1-4)GlcNAc(b1-2)[GlcNAc(b1-3)Gal(b1-4)GlcNAc(b1-6)]Man(a1-6)[GlcNAc(b1-3)Gal(b1-4)GlcNAc(b1-2)Man(a1-3)]Man(b1-4)GlcNAc(b1-4)GlcNAc
# Method in brief: as §1
# [27] = target: GlcNAc(b1-3)Gal(b1-4)GlcNAc(b1-3)Gal(b1-4)GlcNAc(b1-3)Gal(b1-4)GlcNAc(b1-3)Gal(b1-4)GlcNAc(b1-2)Man(a1-3)[GlcNAc(b1-3)Gal(b1-4)GlcNAc(b1-3)Gal(b1-4)GlcNAc(b1-3)Gal(b1-4)GlcNAc(b1-3)Gal(b1-4)GlcNAc(b1-2)Man(a1-6)]Man(b1-4)GlcNAc(b1-4)[Fuc(a1-6)]GlcNAc
# Method in brief: as §1
# [28] = target: GlcNAc(b1-3)Gal(b1-4)GlcNAc(b1-3)GalNAc
# Method in brief: as §1
# [29] = target: GlcNAc(b1-3)Gal(b1-4)GlcNAc(b1-3)[GlcNAc(b1-3)Gal(b1-4)GlcNAc(b1-3)]GalNAc
# Method in brief: as §1
# [30] = target: Neu5Ac(a2-3)Gal(b1-3)GlcNAc(b1-2)Man(a1-3)[Neu5Ac(a2-3)Gal(b1-3)GlcNAc(b1-2)Man(a1-6)]Man(b1-4)GlcNAc(b1-4)GlcNAc
# Method in brief: as §1
# [31] = target: Neu5Ac(a2-3)Gal(b1-3)GlcNAc(b1-4)Gal(b1-4)Glc
# Method in brief: as §1
# [32] = target: Neu5Ac(a2-3)Gal(b1-3)GlcNAc(b1-6)GalNAc
# Method in brief: as §1
# [33] = target: Neu5Ac(a2-3)Gal(b1-3)GlcNAc6S
# Method in brief: as §1
# [34] = target: Neu5Ac(a2-3)Gal(b1-4)[Fuc(a1-3)]GlcNAc(b1-2)Man
# Method in brief: as §1
# [35] = target: Neu5Ac(a2-3)Gal(b1-4)[Fuc(a1-3)]GlcNAc(b1-6)[Neu5Ac(a2-3)Gal(b1-3)]GalNAc
# Method in brief: as §1
# Neu5Ac(a2-6)Gal = target: Neu5Ac(a2-6)Gal
# Method in brief: as §1
# [36] = target: Neu5Ac(a2-6)Gal(b1-4)GlcNAc(b1-2)Man(a1-3)Man(b1-4)GlcNAc(b1-4)GlcNAc
# Method in brief: as §1
# [37] = target: Neu5Ac(a2-6)Gal(b1-4)GlcNAc(b1-2)[Neu5Ac(a2-6)Gal(b1-4)GlcNAc(b1-4)]Man(a1-3)[GlcNAc(b1-4)][Neu5Ac(a2-6)Gal(b1-4)GlcNAc(b1-4)Man(a1-6)]Man(b1-4)GlcNAc(b1-4)GlcNAc
# Method in brief: as §1
# [38] = target: Neu5Ac(a2-6)Gal(b1-4)GlcNAc(b1-6)[Gal(b1-3)]GalNAc
# Method in brief: as §1
binder,measurement,setting,value
PX9961A-pdi-456-24-456 (Parabacteroides distasonis) (protein) KTSSTQLPTIDAISSVADLTNAVNGVYEQQATEVGSYGAEFTLLADLRSGDFQSISTVNHAGPMYRYQTGKNDEMVYSFYKLFYNSLARLNNVLAAAENLEGADVDILKGELYAMRALYHFDLARVFAKLPSTTDMNDLGIVLSTEVYPTDYIGTRATLQQTYDQILKDIETALPLLSKDKQTGHINYWGALAIRARAYLYLEKNKEALADCKEIIASSPYKLYTRDEYIGAWDKEGTNEAIFEILVTPNYNAQRNSIGYFTHASGYGECAATESFLEELAKHPGDIRTELFAKETDNGYDGTYPQKYKGRDGQIYVNNPKVVRLSEVYLIAAEAALKAGDTSAAAGYMNTLRKNRIENYTDVASITLDDILLERRLELFTEGHTAWDAWRNGKSVNNKFVGEVKPGDYRTIMAIPIGEITVSRGQLIQNPGY,glycan array binding signal (z-score),[1],-0.216
same,glycan array binding signal (z-score),[2],0.178
same,glycan array binding signal (z-score),[3],0.196
same,glycan array binding signal (z-score),[4],-0.148
same,glycan array binding signal (z-score),[5],-0.221
same,glycan array binding signal (z-score),Fuc(a1-2)[Gal(a1-3)]Gal,1.54
same,glycan array binding signal (z-score),[6],0.753
same,glycan array binding signal (z-score),[7],-0.41
same,glycan array binding signal (z-score),Fuc(a1-4)GlcNAc,7.24
same,glycan array binding signal (z-score),[8],0.21
same,glycan array binding signal (z-score),[9],0.63
same,glycan array binding signal (z-score),Gal(a1-3)GalNAc,-0.152
same,glycan array binding signal (z-score),[10],0.514
same,glycan array binding signal (z-score),[11],0.043
same,glycan array binding signal (z-score),[12],1.83
same,glycan array binding signal (z-score),[13],-0.317
same,glycan array binding signal (z-score),[14],2.12
same,glycan array binding signal (z-score),[15],-0.575
same,glycan array binding signal (z-score),[16],2.2
same,glycan array binding signal (z-score),[17],2.48
same,glycan array binding signal (z-score),[18],2.11
same,glycan array binding signal (z-score),[19],0.035
same,glycan array binding signal (z-score),[20],6.49
same,glycan array binding signal (z-score),[21],2.59
same,glycan array binding signal (z-score),[22],7.59
same,glycan array binding signal (z-score),[23],0.087
same,glycan array binding signal (z-score),Gal3S(b1-4)Glc,-0.121
same,glycan array binding signal (z-score),GalNAc(a1-3)Gal,3.31
same,glycan array binding signal (z-score),[24],0.012
same,glycan array binding signal (z-score),Glc(b1-6)Glc,-0.218
same,glycan array binding signal (z-score),[25],-0.42
same,glycan array binding signal (z-score),[26],0.033
same,glycan array binding signal (z-score),[27],2.18
same,glycan array binding signal (z-score),[28],0.389
same,glycan array binding signal (z-score),[29],-0.009
same,glycan array binding signal (z-score),[30],-0.512
same,glycan array binding signal (z-score),[31],-0.437
same,glycan array binding signal (z-score),[32],0.343
same,glycan array binding signal (z-score),[33],0.048
same,glycan array binding signal (z-score),[34],-0.398
same,glycan array binding signal (z-score),[35],0.273
same,glycan array binding signal (z-score),Neu5Ac(a2-6)Gal,-0.046
same,glycan array binding signal (z-score),[36],-0.293
same,glycan array binding signal (z-score),[37],-0.061
same,glycan array binding signal (z-score),[38],-0.445

# From the supplement of paper PMC8728848
